A short description of assay [1]: S16 Schwann cell PMP22 intronic element beta-lactamase assay (AID 624044; calls by dose curve;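 note: 0% = DMSO and -100% = potassium clavulanate positive control; nearly all actives have a fitted effect of over 15% in size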). Particulars: S16 rat Schwann cells, PMP22 element beta-lactamase FRET, 24 h; ratio activity, negative = inhibition: at 38.3 µM (top of the series) unless noted. In outline:
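Beta-lactamase reporter under a PMP22 intronic regulatory element in stable S16 rat Schwann cells; 24 h compound exposure. 460 nm blue signal normalized between DMSO (0%) and potassium clavulanate, with 535 nm FRET tracking viability; curves classed by r2 and response.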

The subject of the next assay is CP191. Nature of the assay: qHTS profiling for inhibitors of Plasmodium falciparum proliferation (AID 504749).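 For activity, negative = inhibition: 0% = DMSO vehicle and full inhibition = artemisinin control.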 Note: nearly all actives have a fitted effect of over 60% in size. Note: potency is the fitted concentration of half-maximal effect. Particulars: P. falciparum in erythrocytes, SYBR Green DNA, 72 h; series mostly up to 28.7 µM. In outline: (§1)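 SYBR Green fluorescence of parasite DNA, read after lysis and overnight dark incubation, measured growth over 72 h in erythrocyte culture at 0.3% parasitemia and 2.5% hematocrit. Data normalised to DMSO and 0.29 uM artemisinin, with plate-drift correction.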
(qHTS replaces the single test concentration by a dilution series.)

For a further assay, the system named is CP194. The description is as above. Particulars: P. falciparum in erythrocytes, SYBR Green DNA, 72 h; series mostly up to 28.7 µM. In outline: as §1
A further assay relates to CP201. The assay is described as above. Particulars: P. falciparum in erythrocytes, SYBR Green DNA, 72 h; series mostly up to 28.7 µM. In a few lines:
as §1

For the next assay, the system named is CP217. Described as above. The settings on record: P. falciparum in erythrocytes, SYBR Green DNA, 72 h; series mostly up to 28.7 µM. In a few lines: as §1
The subject of another assay is CP237. The assay is described as above. Particulars: P. falciparum in erythrocytes, SYBR Green DNA, 72 h; series mostly up to 28.7 µM. In outline: as §1
The next assay deals with CP252. The assay is described as above. Particulars: P. falciparum in erythrocytes, SYBR Green DNA, 72 h; series mostly up to 12.8 µM. In a few lines: as §1
For the next assay, the system named is CP256. Described as above. Particulars: P. falciparum in erythrocytes, SYBR Green DNA, 72 h; series mostly up to 28.7 µM. In outline: as §1
The next assay deals with CP266. The assay is described as above. Particulars: P. falciparum in erythrocytes, SYBR Green DNA, 72 h; series mostly up to 12.8 µM. In outline:
as §1

Another assay has as its system CP286. The description is as above. Particulars: P. falciparum in erythrocytes, SYBR Green DNA, 72 h; series mostly up to 28.7 µM. In outline: as §1
In another assay the test system is CP297. Described as above. Particulars: P. falciparum in erythrocytes, SYBR Green DNA, 72 h; series mostly up to 28.7 µM. In a few lines: as §1
The next assay concerns CP315. The assay is described as above. The settings on record: P. falciparum in erythrocytes, SYBR Green DNA, 72 h; series mostly up to 28.7 µM. In outline:
as §1

In another assay the test system is CP325. The assay is described as above. The settings on record: P. falciparum in erythrocytes, SYBR Green DNA, 72 h; series mostly up to 28.7 µM. In a few lines: as §1
Another assay concerns CP335. The description is as above. The settings on record: P. falciparum in erythrocytes, SYBR Green DNA, 72 h; series mostly up to 12.8 µM. In outline: as §1
The next assay deals with GB4. The assay is described as above. Particulars: P. falciparum in erythrocytes, SYBR Green DNA, 72 h; series mostly up to 28.7 µM. In outline: as §1
A further assay concerns HB3. Described as above. The settings on record: P. falciparum in erythrocytes, SYBR Green DNA, 72 h; series mostly up to 28.7 µM. In outline: as §1
The subject of a further assay is N140. The assay is described as above. The settings on record: P. falciparum in erythrocytes, SYBR Green DNA, 72 h; series mostly up to 28.7 µM. In a few lines:
as §1

A further assay has as its system PAD. The assay is described as above. The settings on record: P. falciparum in erythrocytes, SYBR Green DNA, 72 h; series mostly up to 28.7 µM. In outline: as §1
The subject of another assay is PC15. The assay is described as above. The settings on record: P. falciparum in erythrocytes, SYBR Green DNA, 72 h; series mostly up to 28.7 µM. In outline: as §1
For another assay, the system named is SC27B. Described as above. Particulars: P. falciparum in erythrocytes, SYBR Green DNA, 72 h; series mostly up to 28.7 µM. In a few lines: as §1

For ten molecules, Potency and ratio activity, negative = inhibition results are on record in PubChem BioAssay (NCATS).

SMILES strings stand for the structures. Results filed as inconclusive are left out. Calls of active or inactive are those of the source. Unless noted, calls come from the whole dose curve; as a rule, active = well fitted inhibition curve with a large enough effect; inconclusive = small, poorly fitted or top-dose-only effect; inactive = flat fitted curve, though single readings scatter.

Regarding `CNC[C@H](O)c1ccc(O)cc1`, the Potency result (in assay [1]; in the assay with CP191; with CP194; in the assay on CP201; with CP217; in the assay on CP237) was “inactive” each time. The Potency result in the assay with CP252, in the assay with CP256, with CP266, in the assay with CP286, in the assay on CP297 and in the assay with CP315 was “inactive” each time. Besides, the Potency result in the assay with CP325, with CP335, in the assay with GB4, with HB3, in the assay on N140 and in the assay with PAD was “inactive” throughout. Besides, the Potency result in the assay with PC15 and with SC27B was “inactive” in each case.

As for `COc1ccc2c(c1OC)CN1CCc3cc4c(cc3[C@H]1C2)OCO4`, the Potency entry in [1] is “inactive”. Moreover, the Potency in the assay with CP256 is 3.16 µM (active); in the assay on CP297, 1.81 µM (active); in the assay on CP315 it was 3.61 µM (active); with GB4, 2.03 µM (active); with PAD, 3.16 µM (active).

As for `C[C@@]12CC[C@H]3[C@@H](CC[C@@H]4C[C@H]5S[C@H]5C[C@]43C)[C@H]1CC[C@H]2O`, the Potency entry (in assay [1]; in the assay with CP191; in the assay with CP194; in the assay with CP201; in the assay on CP217; in the assay on CP237) was “inactive” throughout. For the same molecule, the Potency result in the assay with CP252, in the assay on CP256, in the assay on CP266, in the assay on CP286, in the assay on CP297 and in the assay on CP315 was “inactive” in each case. For the same molecule, the Potency entry in the assay on CP325, with CP335, with GB4, in the assay on HB3, in the assay with N140 and with PAD was “inactive” in each case. Moreover, the Potency result with PC15 and in the assay on SC27B was “inactive” throughout.

`C[C@H]1CN(C2CCC(C#N)(c3ccc(F)cc3)CC2)CC[C@@]1(C(=O)O)c1ccccc1` (some centres undefined): the Potency entry (in [1]; in the assay with CP191; with CP194; with CP201; in the assay on CP217; with CP237) was “inactive” each time. For the same molecule, the Potency entry in the assay on CP252, in the assay on CP256, with CP266, with CP286, in the assay on CP297 and in the assay with CP315 was “inactive” throughout. Further, the Potency entry in the assay with CP325, with CP335, in the assay with GB4, with HB3, in the assay on N140 and with PAD was “inactive” in each case. For the same molecule, the Potency entry in the assay on PC15 and in the assay on SC27B was “inactive” throughout.

With `CC(C)c1c(CN(C)[C@@H](C)Cc2ccccc2)n(C)n(-c2ccccc2)c1=O`, in assay [1], the ratio activity, negative = inhibition was -8.16% [at 17.1 µM] (active). The Potency result in the assay with CP191, with CP194, in the assay with CP201, in the assay with CP217, in the assay with CP237 and in the assay with CP252 was “inactive” each time. Besides, the Potency entry in the assay with CP256, in the assay with CP266, in the assay on CP286, in the assay on CP297, in the assay with CP315 and with CP325 was “inactive” each time. Also, the Potency entry in the assay with CP335, with GB4, in the assay on HB3, in the assay on N140, in the assay with PAD and in the assay with PC15 was “inactive” in each case. Also, the Potency result with SC27B was “inactive”.

As for `C[C@@]12CCC(=O)C=C1C=C[C@H]1[C@H]3CC[C@](O)(CCC(=O)O)[C@]3(C)CC[C@@H]12`, the Potency entry (in assay [1]; with CP191; in the assay with CP194; in the assay with CP201; in the assay on CP217; with CP237) was “inactive” in each case. The Potency entry with CP252, with CP256, in the assay on CP266, in the assay with CP286, in the assay on CP297 and with CP315 was “inactive” in each case. Further, the Potency result in the assay with CP325, with CP335, in the assay with N140, in the assay with PAD, in the assay on PC15 and with SC27B was “inactive” throughout.

In the case of `NCC[C@H](O)C(=O)N[C@H]1C[C@@H](N)[C@@H](O[C@H]2O[C@@H](CN)[C@@H](O)[C@@H](O)[C@@H]2N)[C@@H](O[C@H]2O[C@@H](CO)[C@@H](O)[C@@H]2O)[C@@H]1O`, the Potency result (in assay [1]; with CP191; in the assay on CP194; in the assay with CP201; in the assay with CP217; in the assay with CP237) was “inactive” in each case. For the same molecule, the Potency result in the assay with CP252, in the assay on CP256, with CP266, in the assay on CP286, in the assay on CP297 and in the assay on CP315 was “inactive” each time. In addition, the Potency result in the assay on CP325, with CP335, in the assay with GB4, in the assay on HB3, in the assay with N140 and in the assay on PAD was “inactive” each time. Moreover, the Potency entry with PC15 and with SC27B was “inactive” each time.

Take `N[C@H]1C[C@H]1c1ccccc1`: the Potency entry (in assay [1]; in the assay with CP191; in the assay with CP194; with CP201; in the assay on CP217; in the assay with CP237) was “inactive” each time. The Potency entry with CP252, with CP256, in the assay with CP266, with CP286, in the assay with CP297 and with CP315 was “inactive” each time. For the same molecule, the Potency result with CP325, in the assay on CP335, with GB4, in the assay with HB3, in the assay with N140 and in the assay with PAD was “inactive” each time. Besides, the Potency entry in the assay on PC15 and in the assay with SC27B was “inactive” in each case.

As to `CC(=O)O[C@H]1CC[C@@]2(C)C(=CC[C@@H]3[C@H]2CC[C@]2(C)C(=O)CC[C@H]32)C1`, the Potency result (in assay [1]; in the assay with CP191; in the assay with CP194; in the assay with CP201; in the assay on CP217; in the assay with CP237) was “inactive” throughout. Further, the Potency entry in the assay with CP252, with CP256, in the assay on CP266, in the assay with CP286, in the assay on CP297 and with CP315 was “inactive” in each case. In addition, the Potency entry with CP325, in the assay with CP335, with GB4, with HB3, in the assay on N140 and with PAD was “inactive” in each case. Also, the Potency result in the assay with PC15 and in the assay with SC27B was “inactive” each time.

For the molecule `CN[C@@H](C)[C@H]1CC[C@@H](N)[C@@H](O[C@@H]2[C@@H](O)[C@@H](O[C@H]3OC[C@@](C)(O)[C@@H](NC)[C@@H]3O)[C@H](N)C[C@@H]2N)O1` (tested in a mixture with another compound), the Potency result (in assay [1]; with CP191; with CP194; in the assay on CP201; in the assay on CP217; with CP237) was “inactive” each time. The Potency entry with CP252, in the assay with CP256, with CP266, in the assay on CP286, in the assay with CP297 and in the assay on CP315 was “inactive” each time. The Potency entry in the assay on CP325, in the assay on CP335, with GB4, in the assay with HB3, with N140 and in the assay with PAD was “inactive” in each case. Moreover, the Potency entry in the assay with PC15 and in the assay on SC27B was “inactive” throughout.
